Measured values published in ChEMBL document CHEMBL3988442, “University of Dundee, Small-Polar-MMV Screening Library” (2021).
Hit rate of the full screen: of about 69,000 compounds, about 1,000 (1.4%) showed an effect of 50% or more. The sample holds strong results, similar compounds and a random draw of the others, so the mix is not that of the screen.

Tested on: Leishmania donovani
Assay: Leishmania intramacrophage assay
Type: functional, organism-based
Design: scale not given: in the data most compounds retested in dose-response had high values

## CCc1cnc(CN(C)C2CCN(CCCNS(C)(=O)=O)C2)o1 (stereo unspecified)
30.3 µM, […]
  Percent Effect: 8.531%

## c1csc(CCC2CCCCN2Cc2noc(C3CC3)n2)c1 (stereo unspecified)
30.3 µM, […]
  Percent Effect: -14.11%

## CCC1CCCCCN1C(=O)c1ccc(N2CCC(O)CC2)cc1 (stereo unspecified)
30.3 µM, […]
  Percent Effect: 32.16%

## CCN1CCC2(CC1)OCCN2C(=O)c1ccc(OC)c(Cl)c1.Cl
30.3 µM, […]
  Percent Effect: 22.75%

## CCCOc1c(Cl)cc(C(=O)N2CCOC23CCN(C)CC3)cc1Cl
30.3 µM, […]
  Percent Effect: 88.42%

## CCN1CCC2(CC1)OCCN2C(=O)c1cc(Cl)c(OC)c(Cl)c1.Cl
30.3 µM, […]
  Percent Effect: 18.32%

## CN(CC(=O)Nc1ccccc1C(=O)NC1CC1)Cc1ccccc1Cl
30.3 µM, […]
  Percent Effect: 31.64%

## CCNC(=O)[C@@H]1C[C@H](N)CN1c1cc(C(F)(F)F)nc(N2CCCC2)n1
30.3 µM, […]
  Percent Effect: 23.81%

## CNC(=O)c1cc2c(nc1NCC1CC1)CCNCC2
30.3 µM, […]
  Percent Effect: -29.9%

## CCCc1noc(C2CC(=O)N(Cc3ccccc3)C2)n1 (stereo unspecified)
30.3 µM, […]
  Percent Effect: 62.8%

## CNS(=O)(=O)c1ccc(CNC(=O)N(C)CC(O)COC)cc1 (stereo unspecified)
30.3 µM, […]
  Percent Effect: 11.97%

## Cc1nc(N)cc(N2CCCC(COc3cccc(F)c3)C2)n1 (stereo unspecified)
30.3 µM, […]
  Percent Effect: 87.26%

## OCc1c(Cl)ncn1-c1ccc(F)cc1
30.3 µM, […]
  Percent Effect: 25.45%

## Cc1noc(C)c1CN(C)Cn1c(=O)n(C)c2ccccc21
30.3 µM, […]
  Percent Effect: 5.674%

## COc1cccc(CN2C[C@@H]3COC[C@]3(CNC(=O)C3CC3)C2)c1.O=C(O)C(F)(F)F
30.3 µM, […]
  Percent Effect: 43.72%

## Cn1cc(CN2CC[C@@H]3[C@@H](CCC(=O)N3CC3CCNCC3)C2)cn1
30.3 µM, […]
  Percent Effect: 16.61%

## O=C(c1ccc(-c2ccccc2)[nH]c1=O)N1CCN(C2CC2)CC1
30.3 µM, […]
  Percent Effect: 25.14%

## CCOc1ccc(NC(=O)c2cnc(N3CCCC3)nc2C)cc1
30 µM, 30.03 µM
  Percent Effect: 16.9%

## COc1ncc(-c2cc(-c3ccn(C)c3)nc(N)c2C#N)cn1
30.3 µM, […]
  Percent Effect: 4.864%

## c1ccc(Oc2ccc(OC34CCCN(CC3)C4)cc2)cc1 (stereo unspecified)
30.3 µM, […]
  Percent Effect: 89.06%

## CCN(C)Cc1nc(-c2ccccc2NS(C)(=O)=O)oc1C
30.3 µM, […]
  Percent Effect: 2.546%

## O=C(O)C(F)(F)F.c1ncn(Cc2cnc3n2CCN(Cc2ccsc2)CC3)n1
30 µM, 30.03 µM
  Percent Effect: -12.88%

## Cc1ccc2c(n1)N(CCN(C)C)CCN(C(=O)c1cccs1)C2.O=C(O)C(F)(F)F.O=C(O)C(F)(F)F
30.3 µM, […]
  Percent Effect: 50.31%

## CN(C)CCn1cc(NC(=O)NC(C)(C)c2nccs2)cn1
30.3 µM, […]
  Percent Effect: 7.741%

## CCc1c(-c2ccccc2)nc2c(c(C)c(C)n2CCN(C)C)c1N
30.3 µM, […]
  Percent Effect: 100.7%

## O=C(Nc1cc(C(F)(F)F)c[nH]c1=O)C1CCNCC1
30.3 µM, […]
  Percent Effect: 29.22%

## CCc1nc(N)sc1C(=O)N1CCCC(CCc2ccccc2C)C1 (stereo unspecified)
30 µM, 30.03 µM
  Percent Effect: 59.23%

## Cc1cccc(=O)n1CCCNc1ncnc2c1CCNCC2
30.3 µM, […]
  Percent Effect: 9.317%

## CCS(=O)(=O)N1CCCC2(CCCN2Cc2cccc(F)c2)C1.O=C(O)C(F)(F)F (stereo unspecified)
30.3 µM, […]
  Percent Effect: 12.48%

## Cc1ccccc1CCC1CCCN(C(=O)Cc2cc(=O)[nH]c(N)n2)C1 (stereo unspecified)
30.3 µM, […]
  Percent Effect: -48.51%

## Cc1ccc2c(n1)N(CCN(C)C)CCN(C(=O)c1ccc[nH]1)C2.O=C(O)C(F)(F)F.O=C(O)C(F)(F)F
30 µM, 30.03 µM
  Percent Effect: 20.64%

## Cc1cccc(NC(=O)CNC(=O)c2ccccc2F)c1
30.3 µM, […]
  Percent Effect: -11.93%

## COc1ccc(F)cc1-c1ccccc1CC1(C(=O)O)CCOCC1
30.3 µM, […]
  Percent Effect: -18.67%

## COc1cccc(N2CCC(N3CCOC(C(F)(F)F)C3)CC2)c1 (stereo unspecified)
30.3 µM, […]
  Percent Effect: 13.73%

## Cc1[nH]c2c(F)cccc2c1CC(=O)N1CCCC(N)CC1 (stereo unspecified)
30.3 µM, […]
  Percent Effect: -7.725%

## Cl.c1ccc(CCNc2cccc(C3CCCNC3)n2)cc1 (stereo unspecified)
30.3 µM, […]
  Percent Effect: 71.14%

## CCCN(CC)C(=O)c1cc(Cn2c(C)nc3ccccc32)[nH]n1
30.3 µM, […]
  Percent Effect: 56.73%

## OCc1c(Cl)ncn1-c1ccccc1
30.3 µM, […]
  Percent Effect: 61.75%

## COc1cccc(OCC2CCCN(c3cc(C(N)=O)ccn3)C2)c1 (stereo unspecified)
30.3 µM, […]
  Percent Effect: 42.88%

## Cc1ccccc1-n1cc(CNc2ncnc3c2CCNCC3)cn1
30.3 µM, […]
  Percent Effect: 29.71%

## CCc1nnc2n1CCN(C(=O)c1ccc(-c3ccco3)[nH]c1=O)C2
30 µM
  Percent Effect: 4.718%

## CCn1c(N)nc2cc(C(=O)NCCc3ccncc3)cnc21
30.3 µM, […]
  Percent Effect: 62.87%

## Cc1ccc(CN2CCCC23CCN(S(=O)(=O)c2ccccc2)C3)o1 (stereo unspecified)
30 µM, 30.03 µM
  Percent Effect: 49.3%

## CCNC(=O)NC(C)c1nc(-c2ccc(Br)cc2)no1 (stereo unspecified)
30.3 µM, […]
  Percent Effect: 26.95%

## CC(C)NC(=O)N1CCC(c2nnc3n2CCNC3)CC1
30.3 µM, […]
  Percent Effect: -10%

## COCCN1CCCCC12CC(=O)N(c1cccc(C#N)c1)C2.O=C(O)C(F)(F)F (stereo unspecified)
30.3 µM, […]
  Percent Effect: 50.28%

## CNC(=O)N1CC[C@@H]2CN(Cc3cccc(Cl)c3)S(=O)(=O)[C@@H]2CC1
30.3 µM, […]
  Percent Effect: 7.409%

## COc1ccc2c(ccn2CCC(=O)O)c1
30 µM, 30.03 µM
  Percent Effect: 9.834%

## CC(C)C(=O)N1CC[C@H]2N(C)CC[C@@]2(C(=O)Nc2ccccc2)CC1
30.3 µM, […]
  Percent Effect: 56.37%

## COCC1c2c(cnn2C)CCN1C(=O)c1cscn1.O=C(O)C(F)(F)F (stereo unspecified)
30.3 µM, […]
  Percent Effect: 23.63%

## O=C(C1CCCO1)N1CCC2(CC1)COCCN(Cc1cccnc1)C2.O=C(O)C(F)(F)F.O=C(O)C(F)(F)F (stereo unspecified)
30.3 µM, […]
  Percent Effect: 54.72%

## OC(CNCCn1cccn1)c1cccc(Br)c1 (stereo unspecified)
30 µM
  Percent Effect: 1.273%

## CCC(Nc1nc(C)nc2onc(C)c12)c1nc(C)c(C)s1 (stereo unspecified)
30.3 µM, […]
  Percent Effect: 15.33%

## Cc1nnc([C@@]23CCO[C@@H]2CCN(S(=O)(=O)c2cccnc2)C3)o1
30.3 µM, […]
  Percent Effect: 17.24%

## CC1(C(=O)NC2CCCC2)CCCN(c2ncccn2)C1 (stereo unspecified)
30.3 µM, […]
  Percent Effect: 2.815%

## COCCN1CCC(Nc2ccc(C#N)cc2F)CC1
30.3 µM, […]
  Percent Effect: 26.49%

## Cc1noc(CN(C)C(=O)c2n[nH]c(N)c2-c2ccccc2)n1
30.3 µM, […]
  Percent Effect: -0.6486%

## CCn1ccnc1CN(C)c1cc(C2CCCNC2)nc(C)n1 (stereo unspecified)
30.3 µM, […]
  Percent Effect: -6.202%

## O=C(c1cccnc1)N1CCC2(CC1)CCN(Cc1ccccn1)C2=O
30.3 µM, […]
  Percent Effect: 28.38%

## O=C(NCCc1cccs1)[C@H]1CO[C@H]2CCN(CC3CC3)C[C@H]2C1.O=C(O)C(F)(F)F
30.3 µM, […]
  Percent Effect: 18.2%

## Cc1cnccc1CNCc1ccc(OC23CCCN(CC2)C3)cc1 (stereo unspecified)
30.3 µM, […]
  Percent Effect: 13.67%

## CC(=O)N1CCC(c2cncc(N3CCC(O)C3)n2)CC1 (stereo unspecified)
30.3 µM, […]
  Percent Effect: 8.685%

## CC(C)c1noc(C2CCN(S(=O)(=O)c3cccs3)CC2)n1
30.3 µM, […]
  Percent Effect: -2.602%

## O=C(Nc1nncs1)c1ccc(O)nc1
30.3 µM, […]
  Percent Effect: 16.66%

## O=C(Cn1ccc2cc(Br)ccc21)NC[C@@H]1CCCN2CCCC[C@H]12
30.3 µM, […]
  Percent Effect: 50.79%

## NCCc1nc(N(Cc2cncs2)C2CC2)c2ccccc2n1
30.3 µM, […]
  Percent Effect: -1.942%

## O=C(c1csc(-c2ccc(C(F)(F)F)cc2)n1)N1CCCNCC1
30.3 µM, […]
  Percent Effect: 53.12%

## CCOCCNc1nc(-c2ccncc2)nc2c1CCNCC2
30.3 µM, […]
  Percent Effect: -3.835%

## CC1CCN(C(=O)C(C)N2CCc3[nH]nc(C(F)(F)F)c3C2)CC1 (stereo unspecified)
30.3 µM, […]
  Percent Effect: 13.32%

## COCCn1cc(C(=O)N2CCCC2c2ccncc2)c2ccccc21 (stereo unspecified)
30.3 µM, […]
  Percent Effect: -8.376%

## CNC(=O)C1Cc2ccccc2CN1CCC#N (stereo unspecified)
30.3 µM, […]
  Percent Effect: 1.919%
